Measurements as given in PubChem BioAssay AID1159580 (chemical genetic matrix, 2015).
Where “and” joins values, the source holds several entries; their conditions need not be identical. Equal values may be shown once. Among all 5,500 compounds or so, about 2,000 (36%) were called active. Not shown: some 18% with an inconclusive outcome. Rule as the data show it: active = normalized growth mostly below about 0.91 (no sharp cut-off); inconclusive = no clear call, values can overlap the other calls; inactive = mostly above about 0.92. Some of the results follow.

Assay: chemical genetic growth profiling, strain panel (AID 1159580);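 also: tested at 20 µM; growth read once vehicle control cultures reached saturation at 30 °C; 1 = growth at the plate median or of vehicle wells; lower values mean less growth of the strain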
Conditions: S. cerevisiae deletion strains, growth OD

Measured: normalized growth

CC(C)NCC(O)c1cc(O)cc(O)c1 (stereo not drawn)
inactive: locus YAL013W, strain DEP1, hits give low values 1.03 | locus YAL021C, strain ccr4, hits give low values 0.974 | locus YAL026C, strain drs2, hits give low values 1 | locus YAL030W, strain snc1, hits give low values 0.994 | locus YAL040C, strain CLN3, hits give low values 1.02 | locus YBL061C, strain skt5, hits give low values 0.991 | locus YBR009C, strain hhf1, hits give low values 1.01 | locus YBR021W, strain FUR4, hits give low values 1.02 | locus YBR023C, strain chs3, hits give low values 0.984 | locus YBR171W, strain sec66, hits give low values 0.998 | locus YBR229C, strain ROT2, hits give low values 1 | locus YBR231C, strain swc5, hits give low values 0.993 | locus YBR279W, strain paf1, hits give low values 0.992 | locus YCL011C, strain gbp2, hits give low values 0.982 | locus YCL016C, strain dcc1, hits give low values 0.976 | locus YCL029C, strain bik1, hits give low values 0.983 | locus YCL061C, strain MRC1 (second series), hits give low values 1.01 | locus YCL061C, strain MRC1, hits give low values 0.991 | locus YCL069W, strain vba3, hits give low values 0.992 | locus YCR088W, strain abp1, hits give low values 0.994 | locus YDL005C, strain med2, hits give low values 1 | locus YDL035C, strain GPR1, hits give low values 1.01 | locus YDL040C, strain nat1, hits give low values 0.994 | locus YDL074C, strain BRE1, hits give low values 1.01 | locus YDL101C, strain DUN1, hits give low values 1 | locus YDL134C, strain PPH21, hits give low values 1.01 | locus YDL185W, strain tfp1, hits give low values 0.964 | locus YDL192W, strain arf1, hits give low values 0.984 | locus YDR001C, strain nth1, hits give low values 0.983 | locus YDR069C, strain doa4, hits give low values 1.01 | locus YDR101C, strain arx1, hits give low values 1.02 | locus YDR137W, strain rgp1, hits give low values 0.977 | locus YDR150W, strain NUM1, hits give low values 0.996 | locus YDR159W, strain sac3, hits give low values 1.03 | locus YDR162C, strain NBP2, hits give low values 1.01 | locus YDR195W, strain ref2 0.982 | locus YDR297W, strain sur2, hits give low values 0.989 | locus YDR318W, strain mcm21, hits give low values 0.982 | locus YDR334W, strain swr1, hits give low values 0.974 | locus YDR335W, strain msn5, hits give low values 1 | locus YDR363W, strain ESC2, hits give low values 1.05 | locus YDR388W, hits give low values 1 | locus YDR392W, strain spt3, hits give low values 0.928 | locus YDR502C, strain sam2, hits give low values 0.993 | locus YEL003W, strain gim4, hits give low values 1 | locus YEL037C, strain rad23, hits give low values 0.989 | locus YEL061C, strain CIN8 (second series), hits give low values 0.98 | locus YEL061C, strain CIN8, hits give low values 0.995 | locus YER002W, strain NOP16, hits give low values 0.991 | locus YER015W, strain faa2, hits give low values 0.988 | locus YER016W, strain bim1, hits give low values 0.999 | locus YER110C, hits give low values 0.973 | locus YER111C, strain swi4, hits give low values 0.978 | locus YER155C, strain BEM2 (second series), hits give low values 1 | locus YER155C, strain BEM2, hits give low values 1 | locus YER167W, strain BCK2, hits give low values 0.995 | locus YFR010W, strain ubp6, hits give low values 0.992 | locus YGL078C, strain dbp3, hits give low values 0.969 | locus YGL086W, strain mad1, hits give low values 1.01 | locus YGL167C, strain pmr1, hits give low values 0.991 | locus YGL173C, strain kem1, hits give low values 1 | locus YGL227W, strain vid30, hits give low values 0.995 | locus YGL240W, strain doc1, hits give low values 1.01 | locus YGL248W, strain PDE1, hits give low values 1 | locus YGL253W, strain hxk2, hits give low values 0.974 | locus YGR135W, strain pre9, hits give low values 0.949 | locus YGR229C, strain SMI1, hits give low values 1.03 | locus YGR252W, strain gcn5, hits give low values 0.963 | locus YHR013C, strain ard1, hits give low values 0.961 | locus YHR027C, strain rpn1, hits give low values 1.02 | locus YHR030C, strain SLT2, hits give low values 1.01 and 0.952 | locus YHR079C, strain IRE1 (second series), hits give low values 0.988 | locus YHR079C, strain IRE1, hits give low values 0.964 | locus YHR094C, strain hxt1, hits give low values 1 | locus YHR129C, strain ARP1, hits give low values 1 | locus YHR142W, strain chs7, hits give low values 0.967 | locus YHR200W, strain rpn10, hits give low values 0.985 | locus YIL066C, strain RNR3, hits give low values 0.997 | locus YIL073C, strain SPO22, hits give low values 0.938 | locus YIL125W, strain kgd1, hits give low values 1.01 | locus YIR030C, strain dcg1, hits give low values 0.978 | locus YJL092W, strain hpr5, hits give low values 0.988 | locus YJL095W, strain BCK1 (second series), hits give low values 0.994 | locus YJL095W, strain BCK1, hits give low values 0.986 and 0.963 | locus YJL115W, strain asf1, hits give low values 0.977 | locus YJL129C, strain trk1, hits give low values 0.983 | locus YJL134W, strain LCB3, hits give low values 1.01 | locus YJL154C, strain vps35, hits give low values 1.02 | locus YJL164C, strain tpk1, hits give low values 0.993 | locus YJL166W, strain qcr8, hits give low values 0.974 | locus YJL168C, strain set2, hits give low values 0.999 | locus YJL187C, strain SWE1 (second series), hits give low values 0.995 | locus YJL187C, strain SWE1, hits give low values 0.987
